For five compounds, z-score and composite z-score results are on record in PubChem BioAssay.

Calls of active or inactive are those of the source.

Test [1] in a line: E. coli DRC41 culture turbidity changes, primary screen, E. coli filamentation inducer project, strain DRC41, OD650, 48 h (AID 1152).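 Also: E. coli MC1000 strain DRC41 lacking acrAB efflux pump and sulA.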 The settings on record: E. coli DRC41 (acrAB sulA), higher = more signal, called active from +8 up or from −8 down.
Test [2] is described as follows: small-molecule binders of probe aLefty1, primary screen, biochemical, small-molecule microarray, 635/667 nm fluorescence (AID 1153).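 Also: score merges spot fluorescence with signal-to-noise ratio from the scanned slide images.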 Conditions: higher = more signal.
The nature of test [3]: PSAC antagonists in infected red cells, primary screen, cell-based, P. falciparum Indochina, OD700, 1 h (AID 1154). Conditions: P. falciparum Indochina infected RBC osmotic lysis, higher = more signal, called active from +8 up or from −8 down.
The nature of test [4]: PSAC antagonists in infected red cells, primary screen, cell-based, P. falciparum Indochina, OD700, 2 h (AID 1155).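 Also: lysis reports solute entry through the parasite surface anion channel PSAC; channel blockers reduce lysis of infected cells.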 The settings on record: P. falciparum Indochina infected erythrocytes, osmotic lysis OD700; higher = more signal, called active from +8 up or from −8 down.
A short description of test [5]: osmotic lysis modulators in infected erythrocytes, primary screen, PSAC antagonist project, cell-based, P. falciparum Indochina, OD700, 3 h (AID 1156). Conditions: higher = more signal, called active from +8 up or from −8 down.
Test [6] can be described thus: PSAC antagonists in infected red cells, primary screen, cell-based, P. falciparum Indochina, OD700, 18 h (AID 1157). Conditions: P. falciparum Indochina infected erythrocytes, osmotic lysis OD700, 18 h; higher = more signal, called active from +8 up or from −8 down.
Test [7] can be described thus: modulators of S6 phosphorylation in cells, primary screen, cell-based, A549, cytoblot, luminescence, serum-stimulated (AID 1158).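 Also: serum-stimulated A549 lung adenocarcinoma cells; signal is phosphorylated S6 detected by cytoblot immunostaining with HRP secondary.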 The settings on record: A549 phospho-S6 cytoblot, 5 h, higher = more signal.
The target of test [8] is NADPH oxidase 2 (Homo sapiens) (UniProt P04839). Nature of the test: NOX2-dependent H2O2 signal modulators, primary screen, NOX inhibitor project, cell-based, HEK293-NOX2, PMA-stimulated, Amplex Red fluorescence (AID 1159). Also: test concentration not given here. Conditions: 45 min, higher = more signal, called active from +8 up or from −8 down.
In test [9] the target is NADPH oxidase 4 (Homo sapiens) (UniProt Q9NPH5). Nature of the test: NOX4-dependent H2O2 signal modulators, primary screen, NOX inhibitor project, cell-based, HEK293-NOX4, tetracycline-induced, Amplex Red fluorescence (AID 1160). Conditions: 45 min, higher = more signal, called active from +8 up or from −8 down.
Test [10] addresses NADPH oxidase 5 (Homo sapiens) (UniProt Q96PH1). Nature of the test: NOX5-dependent H2O2 signal modulators, primary screen, NOX inhibitor project, cell-based, HEK293-NOX5, Amplex Red fluorescence (AID 1161). Conditions: HEK293-NOX5, ionomycin, 45 min, higher = more signal.
The nature of test [11]: A549 cell viability effects, profiling panel, calcein-AM fluorescence, 48 h, basal (AID 1162). Also: test concentration not given here. Conditions: higher = more signal.
A short description of test [12]: adipocyte viability effects, profiling panel, cell-based, 3T3-L1 adipocytes, calcein-AM fluorescence, 48 h, basal (AID 1163). Also: test concentration not given here. Conditions: 3T3-L1 adipocytes viability, higher = more signal.
A short description of test [13]: HepG2 cell viability effects, profiling panel, calcein-AM fluorescence, 48 h, basal (AID 1164). Also: test concentration not given here. The settings on record: higher = more signal.
Test [14] can be described thus: MM1S cell viability effects, profiling panel, calcein-AM fluorescence, 48 h, basal (AID 1165).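 Also: viability of MM1S multiple myeloma cells under basal unstimulated conditions; test concentration not given here.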 Conditions: higher = more signal.
Test [15] is described as follows: basal RPMI8226 viability, no added stimulus, profiling panel, cell-based, calcein-AM fluorescence, 48 h, PK04 Diversity Set (AID 1166).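 Also: cells grown under basal conditions without added stimulus; test concentration not given here.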 The settings on record: RPMI8226 myeloma viability, higher = more signal.
Test [16] in a line: basal HepG2 mitochondrial membrane potential changes, profiling panel, cell-based, JC-1 fluorescence, 24 h, 100 nL compound (AID 1167). Also: test concentration not given here. Conditions: higher = more signal.
A short description of test [17]: basal 3T3-L1 adipocyte mitochondrial potential changes, profiling panel, cell-based, JC-1 fluorescence, 3T3-L1 adipocytes, 24 h, 100 nL compound (AID 1168). Also: test concentration not given here. Conditions: JC-1 mitochondrial fluorescence, higher = more signal, called active from +8 up or from −8 down.
Test [18] is described as follows: basal RPMI8226 mitochondrial membrane potential changes, profiling panel, cell-based, JC-1 fluorescence, 24 h, 100 nL compound (AID 1169). Also: test concentration not given here. Conditions: RPMI8226 myeloma, JC-1 mitochondrial potential fluorescence, higher = more signal.
Test [19] can be described thus: basal MM1S mitochondrial membrane potential changes, profiling panel, cell-based, JC-1 fluorescence, 24 h, 100 nL compound (AID 1170). Also: test concentration not given here. The settings on record: higher = more signal.
A short description of test [20]: A549 lung cancer cell viability effects, profiling panel, resazurin fluorescence, 24 h, PK04 Diversity Set (AID 1171). Also: test concentration not given here. The settings on record: higher = more signal, called active from +8 up or from −8 down.

Chain of NADPH oxidase 2 (Homo sapiens) (P04839 whole entry, looked up): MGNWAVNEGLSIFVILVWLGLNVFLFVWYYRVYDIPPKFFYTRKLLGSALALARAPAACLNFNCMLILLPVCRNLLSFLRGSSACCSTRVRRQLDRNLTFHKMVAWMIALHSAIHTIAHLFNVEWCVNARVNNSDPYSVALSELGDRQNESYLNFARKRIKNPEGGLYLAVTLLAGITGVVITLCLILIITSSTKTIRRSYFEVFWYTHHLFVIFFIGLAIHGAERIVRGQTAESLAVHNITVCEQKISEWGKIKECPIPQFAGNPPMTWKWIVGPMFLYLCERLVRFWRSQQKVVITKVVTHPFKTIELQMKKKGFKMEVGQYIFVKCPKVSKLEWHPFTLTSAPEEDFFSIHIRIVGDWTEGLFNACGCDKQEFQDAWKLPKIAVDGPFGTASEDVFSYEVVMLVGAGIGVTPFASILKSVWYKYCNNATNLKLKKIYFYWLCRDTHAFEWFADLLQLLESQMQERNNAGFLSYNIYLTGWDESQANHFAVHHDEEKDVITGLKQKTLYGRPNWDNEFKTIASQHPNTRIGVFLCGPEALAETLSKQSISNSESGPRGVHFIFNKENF
Chain of NADPH oxidase 5 (Homo sapiens) (Q96PH1 whole entry, looked up): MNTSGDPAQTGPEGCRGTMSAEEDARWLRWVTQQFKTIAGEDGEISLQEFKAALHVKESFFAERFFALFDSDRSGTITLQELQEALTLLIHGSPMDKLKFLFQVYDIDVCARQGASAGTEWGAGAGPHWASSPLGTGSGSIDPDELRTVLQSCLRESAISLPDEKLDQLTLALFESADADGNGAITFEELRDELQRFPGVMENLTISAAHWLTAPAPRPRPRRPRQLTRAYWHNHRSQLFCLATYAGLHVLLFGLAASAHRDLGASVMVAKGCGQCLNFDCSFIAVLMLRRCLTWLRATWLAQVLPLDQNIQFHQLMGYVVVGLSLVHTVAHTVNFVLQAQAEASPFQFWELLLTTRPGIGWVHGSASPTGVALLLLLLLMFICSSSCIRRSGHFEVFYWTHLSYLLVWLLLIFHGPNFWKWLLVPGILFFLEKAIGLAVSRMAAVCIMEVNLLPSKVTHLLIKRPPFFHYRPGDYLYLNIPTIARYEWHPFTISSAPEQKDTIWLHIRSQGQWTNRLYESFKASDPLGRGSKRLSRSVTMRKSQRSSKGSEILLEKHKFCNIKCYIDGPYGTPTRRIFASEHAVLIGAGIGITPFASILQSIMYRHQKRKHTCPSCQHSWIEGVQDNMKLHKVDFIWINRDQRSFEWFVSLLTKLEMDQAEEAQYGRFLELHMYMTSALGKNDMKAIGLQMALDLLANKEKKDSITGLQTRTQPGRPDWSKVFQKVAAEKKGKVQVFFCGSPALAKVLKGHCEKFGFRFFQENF
Chain of NADPH oxidase 4 (Homo sapiens) (Q9NPH5 whole entry, looked up): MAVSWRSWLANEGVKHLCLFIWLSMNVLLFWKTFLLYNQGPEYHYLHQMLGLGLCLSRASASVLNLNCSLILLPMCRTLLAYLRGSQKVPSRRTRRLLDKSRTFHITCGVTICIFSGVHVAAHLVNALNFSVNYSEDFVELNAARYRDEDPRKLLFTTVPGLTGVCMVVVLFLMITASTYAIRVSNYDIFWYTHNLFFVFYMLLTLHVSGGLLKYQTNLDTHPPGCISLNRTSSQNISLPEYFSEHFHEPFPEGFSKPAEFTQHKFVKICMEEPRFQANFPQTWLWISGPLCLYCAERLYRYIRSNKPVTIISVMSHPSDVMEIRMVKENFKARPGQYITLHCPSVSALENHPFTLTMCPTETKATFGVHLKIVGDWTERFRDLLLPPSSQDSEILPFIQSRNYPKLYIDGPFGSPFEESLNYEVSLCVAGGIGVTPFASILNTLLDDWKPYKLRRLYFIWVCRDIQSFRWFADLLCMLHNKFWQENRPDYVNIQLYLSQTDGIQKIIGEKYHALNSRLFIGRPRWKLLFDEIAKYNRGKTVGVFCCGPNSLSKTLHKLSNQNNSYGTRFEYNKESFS

For `COc1ccc([Si](C)(C)[C@H]2[C@H](CCO)O[C@@]3(C(=O)N(Cc4cccc(N5C(=O)c6ccccc6Oc6ccccc65)c4)c4ccccc43)[C@@H]2C)cc1`, the z-score in test [1] was 0.253 (inactive); in test [3], 2.63 (inactive); in [4], 2.78 (inactive); in test [5], 0.979 (inactive); in test [6], 1.6 (inactive); in [7], 0.87. In addition, the z-score in test [8] is -1.93 (inactive); in test [9], 2.27 (inactive); in test [10], 1.1; in [11], -1.24; in test [12] it was 0.508; in test [13] it was -4.22. In addition, the z-score was -2.87 in test [14]; -4.3 in test [15]; -0.19 in test [16]; 2.27 (inactive) in test [17]; -1.03 in test [18]; -1.84 in test [19]. Also, the z-score in test [20] is -2.25 (inactive). In [2], this compound had a composite z-score of 0.119.

On to `COc1ccc([Si](C)(C)[C@@H]2[C@@H](CC(=O)N(CCO)Cc3ccccc3)O[C@]3(C(=O)N(Cc4ccc(I)cc4)c4ccccc43)[C@H]2C)cc1`, for which the z-score in [1] is 0.452 (inactive); in test [3], 5.81 (inactive); in test [4], 1.02 (inactive); in [5], 0.408 (inactive); in [6] it was 0.794 (inactive); in test [7], 0.421. The z-score in [8] was 0.454 (inactive); in [9], 1.6 (inactive); in [10], 1.55; in [11], -1.14; in test [12] it was 0.909; in test [13], -1.59. For the same compound, the z-score in [14] is -2.54; in test [15], -4.17; in test [16], 1.17; in test [17], 0.448 (inactive); in test [18], -1.2; in test [19], -0.732. In [20], the z-score was -2.88 (inactive). For the same compound, in test [2], the composite z-score was found to be 1.03.

Take `COC(=O)C(CC#Cc1ccc2c(c1)[C@]1(C(=O)N2)[C@H](c2ccccc2OCCO)N2[C@H](c3ccccc3)[C@H](c3ccccc3)OC(=O)[C@H]2[C@@H]1C(=O)N1CCc2cc(OC)c(OC)cc2C1)C(=O)OC`: the z-score was 0.447 (inactive) in test [1]; 3.28 (inactive) in [3]; 2.24 (inactive) in test [4]; 2.54 (inactive) in [5]; 1.25 (inactive) in [6]; -0.033 in test [7]. The z-score is 1.74 (inactive) in test [8]; 1.52 (inactive) in test [9]; 1.73 in [10]; 0.734 in test [11]; -0.19 in test [12]; 2.08 in [13]. The z-score was 0.857 in test [14]; -0.0217 in test [15]; -0.112 in [16]; 2.3 (inactive) in [17]; -0.941 in [18]; -1.47 in test [19]. The z-score in [20] was -0.63 (inactive). For the same compound, the composite z-score in [2] was 0.0215.

On to `C=CCN1C(=O)[C@@]2(O[C@@H](CCn3cc([C@H](O)c4ccccc4)nn3)[C@H]([Si](C)(C)c3ccc(OC)cc3)[C@H]2C)c2cc(N3C(=O)c4cccc5cccc3c45)ccc21`, for which the z-score is -0.851 (inactive) in [1]; 4.77 (inactive) in test [3]; 1.81 (inactive) in [4]; 0.519 (inactive) in [5]; 1.31 (inactive) in test [6]; 0.075 in [7]. Also, the z-score in test [8] was 0.962 (inactive); in test [9], 1.57 (inactive); in [10] it was 2.52; in test [11], 0.248; in test [12], -0.0484; in [13] it was -1.93. In addition, the z-score was -1.87 in [14]; -4.04 in test [15]; 0.319 in test [16]; -0.127 (inactive) in [17]; -0.929 in test [18]; -1.37 in [19]. Further, in [20], the z-score is -1.94 (inactive). This compound registered a composite z-score in test [2] of -0.101.

With `CC=CC(O)C1C=CC2C(=O)NC(=O)C2N1Nc1ccc(Cl)cc1Cl` (stereo not given), the z-score in test [1] was -1.56 (inactive); in test [3], 0.76 (inactive); in test [4] it was 0.786 (inactive); in [5], 0.0682 (inactive); in [6], 1.29 (inactive); in test [7] it was -0.637. Further, the z-score in [8] is -1.35 (inactive); in [9], -4.61 (inactive); in test [10], -3.02; in test [11], -1.54; in [12], -0.883; in [13], -1.14. Moreover, the z-score in test [14] was -0.866; in [15] it was -0.624; in test [16], -2.04; in test [17], -1.04 (inactive); in [18] it was 0.501; in test [19] it was -0.446. Moreover, the z-score in test [20] was -0.458 (inactive). This compound also had a composite z-score in test [2] of 0.169.
